In PubChem BioAssay (NCATS):
Records with an inconclusive call do not appear. Where a call stands in place of a potency, no number is given. The source made the active and inactive calls. Calls come from the whole dose curve; as a rule, active = well fitted curve in the direction sought with a large enough effect; inconclusive = small, poorly fitted or top-dose-only effect, or another doubt; inactive = no such curve, though single readings can be large; an effect the other way counts as inactive or inconclusive.

Columns and labels:
[1] = molecular target: Aldehyde dehydrogenase, mitochondrial (Homo sapiens) (UniProt P05091); experiment: qHTS for Inhibitors of the Aldehyde Dehydrogenase Family (ALDH2) Primary screen (AID 2061308); note: nearly all actives have a fitted effect of over 55% in size
[2] = molecular target: Retinaldehyde dehydrogenase 3 (Homo sapiens) (UniProt P47895); experiment: qHTS for Inhibitors of the Aldehyde Dehydrogenase Family (ALDH1A3) Primary screen (AID 2061315)

SMILES	Potency [1]	Potency [2]
COc1ccc(C(=O)Nc2ccc(-c3nc4ccccc4[nH]3)cc2)cc1C(F)(F)F	inactive	inactive
Clc1ccccc1-c1ccc2ncnc(NCc3ccc4c(c3)OCO4)c2c1	inactive	inactive
Cc1ccc(-c2ccc(=O)n(CC(=O)N(C)[C@H](C)c3ccccc3)n2)cc1	inactive	inactive
CC(C)C1CCC(C(=O)Nc2ccc(S(=O)(=O)Nc3nccs3)cc2)CC1 (configuration not stated)	inactive	inactive
COc1cc(O)c(C(CC(=O)N2CCCCCC2)c2ccc3c(c2)OCO3)c(OC)c1 (configuration not stated)	inactive	inactive
C[C@@]12CC[C@@H]3[C@@](CC[C@H]4[C@@]3(C)CCC[C@@]4(C)C(=O)O)(CC1=O)C2	inactive	inactive
CCCn1c(-c2ccc(F)cc2)nc2c(NC3CCN(Cc4ccccc4)CC3)nc(C)nc21	inactive	inactive
Cc1ccc(OCCn2c(CCN(C)C(=O)C3CCCCC3)nc3ccccc32)cc1	inactive	inactive
COc1cccc(CNc2ccc(S(=O)(=O)Nc3ncccn3)cc2)c1O	inactive	inactive
O=C1c2ccccc2NC(c2ccccc2O)N1Cc1ccccc1 (configuration not stated)	inactive	inactive
Cc1cnc(-c2ccccc2C(C)C)nc1NCC1CCN(c2cccnc2)C1 (configuration not stated)	inactive	inactive
Cc1ccc(C(=O)Nc2ccc(N3CCOCC3)cc2)cc1	inactive	inactive
CC(C)N1Cc2ccc(Nc3nn4c(=O)c5ccccc5nc4s3)cc2C1	inactive	inactive
CO[C@H]1/C=C/[C@@](C)(O)/C=C/C(=O)O[C@H](C)[C@@H](C)CC/C=C/1C	inactive	inactive
NC(=O)Nc1cc(-c2ccc(CN3CCOCC3)c(F)c2)sc1C(=O)N[C@H]1CCCNC1	inactive	inactive
Cc1noc(C)c1-c1ccc2ncnc(NC(C)c3ccco3)c2c1 (configuration not stated)	inactive	inactive
Cc1cccc(-n2cnc3cc(C(=O)N4CCCC(C(C)C)C4)ccc32)c1 (configuration not stated)	inactive	inactive
O=C(Nc1ccc(Cl)c(C(F)(F)F)c1)Nc1cccc(-c2ccncc2)n1	inactive	inactive
NC(=O)C1CCN(c2nc(-c3ccccc3)cs2)CC1	inactive	inactive
O=C(Nc1cncnc1)c1cccs1	inactive	inactive
CN(CC1CCCO1)c1ncnc2ccc(-c3ccc4c(c3)OCO4)cc12 (configuration not stated)	inactive	inactive

SMILES	Potency [1]	Potency [2]
Cc1ccc(OCCn2c(CCNC(=O)c3ccc(C)cc3)nc3ccccc32)cc1	inactive	inactive
O=C(Nc1ccc(Cl)c(Cl)c1)N1CCN(c2ccncc2)CC1	inactive	inactive
C=C1C(=O)OC2C3=C(C)C(=O)CC3C(C)CC(O)C12 (configuration not stated)	inactive	inactive
Cc1ccnc(NC(=S)NCCNc2cccc(C(F)(F)F)c2)c1	inactive	inactive
O=S(=O)(Nc1nccs1)c1ccc(NCc2cc(Cl)ccc2O)cc1	inactive	inactive
CNc1nc(-c2ccc3c(N)n[nH]c3c2)cc(N2CC(C(=O)NC3CCCCC3)CCC2C)n1 (configuration not stated)	inactive	inactive
CC(C)c1ccccc1-c1nc(NCc2ccc(-c3cccnc3)cc2)c2occc2n1	inactive	inactive
CCOC(=O)C1CCN(C(=O)C2(NC(=O)Nc3ccc(F)cc3F)CCCCC2)CC1	inactive	inactive
CCOC(=O)c1cc2c([nH]1)CCCC2=O	inactive	inactive
Cc1ccccc1-c1ccc(=O)n(CC(=O)NCCc2ccccc2)n1	inactive	inactive
COc1cccc(C2=Nn3c(nnc3-c3ccccc3OC)SC2)c1	inactive	inactive
FC(F)(F)c1cc(-c2ccc(CNc3nc(-c4ccccc4C(F)(F)F)nc4ccccc34)cc2)ccc1Cl	inactive	inactive
c1c[nH]c(CNc2ncnc3ccc(-c4ccc5c(c4)OCO5)cc23)n1	inactive	inactive
CC1=CC(=O)C2C(C)(C)CCCC2(C)C12CCC1(COC(=O)C1)O2 (configuration not stated)	inactive	inactive
C=CCNc1oc(-c2cccc(Br)c2)nc1C#N	inactive	inactive
Cc1cccc(Cn2ncc3c4sc(C)cc4n(C)c3c2=O)c1	inactive	inactive
CN1CCN(c2cccc(Nc3nn4c(=O)c5ccccc5nc4s3)c2)CC1	inactive	inactive
Fc1cc(Nc2nc(-c3ccncc3)nc3ccccc23)ccc1-c1cccc(OC(F)F)c1	inactive	inactive
NC(=O)c1c(NC(=O)C2CCCO2)sc2c1CCCC2 (configuration not stated)	inactive	inactive
COc1ccc(OCc2nnc3n2N=C(c2ccccc2)CS3)cc1	inactive	inactive
